In the supplement of paper PMC11732987, “Enantioselective OTUD7B fragment discovery through chemoproteomics screening and high-throughput optimisation” (Communications Chemistry, 2025):

Experiments:
Test in all cases: log2 ratio of Biotin-Ahx-Ub-VS probe labelling (fragment/DMSO); higher = less target engagement (more negative = stronger competition), active = hit call of the paper (q ≤ 0.05, log2 ratio ≤ -1)
Conditions in all cases: compound concentration: 200 uM; treatment time: 3 h
USP19 = target: T1, USP19 (UniProt O94966)
T1 sequence (whole entry): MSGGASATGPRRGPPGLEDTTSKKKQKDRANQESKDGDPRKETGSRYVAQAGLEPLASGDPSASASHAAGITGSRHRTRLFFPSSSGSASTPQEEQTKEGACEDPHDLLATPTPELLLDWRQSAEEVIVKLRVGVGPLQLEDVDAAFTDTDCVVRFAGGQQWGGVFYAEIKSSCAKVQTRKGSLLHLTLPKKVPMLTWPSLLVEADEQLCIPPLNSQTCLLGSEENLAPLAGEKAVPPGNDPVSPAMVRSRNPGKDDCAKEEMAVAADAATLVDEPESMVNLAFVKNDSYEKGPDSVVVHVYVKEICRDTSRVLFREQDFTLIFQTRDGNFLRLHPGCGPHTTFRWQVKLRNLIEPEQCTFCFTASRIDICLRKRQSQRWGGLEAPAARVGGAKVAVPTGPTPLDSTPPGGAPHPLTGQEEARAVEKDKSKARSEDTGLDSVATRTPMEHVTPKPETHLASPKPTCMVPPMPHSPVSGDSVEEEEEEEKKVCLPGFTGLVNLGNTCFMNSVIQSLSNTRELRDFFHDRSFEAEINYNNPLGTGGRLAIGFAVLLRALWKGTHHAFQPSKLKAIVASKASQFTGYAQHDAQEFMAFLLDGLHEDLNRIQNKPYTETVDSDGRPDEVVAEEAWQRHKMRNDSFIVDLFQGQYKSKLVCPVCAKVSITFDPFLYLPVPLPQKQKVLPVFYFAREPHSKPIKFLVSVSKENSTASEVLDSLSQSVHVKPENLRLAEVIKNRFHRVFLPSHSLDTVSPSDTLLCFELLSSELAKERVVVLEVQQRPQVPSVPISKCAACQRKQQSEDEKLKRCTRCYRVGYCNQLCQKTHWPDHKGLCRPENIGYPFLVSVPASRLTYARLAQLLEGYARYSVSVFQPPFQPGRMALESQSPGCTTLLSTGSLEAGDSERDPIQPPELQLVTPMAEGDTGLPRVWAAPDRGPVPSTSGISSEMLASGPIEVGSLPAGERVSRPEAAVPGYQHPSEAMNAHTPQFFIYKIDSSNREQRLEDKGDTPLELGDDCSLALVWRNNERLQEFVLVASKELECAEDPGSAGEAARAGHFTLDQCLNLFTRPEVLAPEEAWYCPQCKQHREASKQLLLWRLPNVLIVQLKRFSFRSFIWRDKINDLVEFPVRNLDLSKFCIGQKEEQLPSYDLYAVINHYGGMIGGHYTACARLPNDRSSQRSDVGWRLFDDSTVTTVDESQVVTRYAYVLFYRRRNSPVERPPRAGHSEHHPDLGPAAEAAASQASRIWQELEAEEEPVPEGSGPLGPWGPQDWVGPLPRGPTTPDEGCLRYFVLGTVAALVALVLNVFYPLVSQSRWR
Outline: (§1)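 Fragment (200 µM) or vehicle was incubated for 3 h with triplicate HEK293T lysate samples of 495 µg, which were then treated with Biotin-Ahx-Ub-VS at 0.5 µM final for 1 h. Labelled DUBs were enriched on NeutrAvidin, digested with LysC and trypsin, and analysed by diaPASEF LC-MS/MS. Values are average log2 fragment/vehicle ratios from an unpaired t-test on global-median-normalised Spectronaut label-free quantities, using proteins with ≥2 unique peptides.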

USP24 = USP24 (UniProt Q9UPU5)
USP24, sequence (Q9UPU5 whole entry): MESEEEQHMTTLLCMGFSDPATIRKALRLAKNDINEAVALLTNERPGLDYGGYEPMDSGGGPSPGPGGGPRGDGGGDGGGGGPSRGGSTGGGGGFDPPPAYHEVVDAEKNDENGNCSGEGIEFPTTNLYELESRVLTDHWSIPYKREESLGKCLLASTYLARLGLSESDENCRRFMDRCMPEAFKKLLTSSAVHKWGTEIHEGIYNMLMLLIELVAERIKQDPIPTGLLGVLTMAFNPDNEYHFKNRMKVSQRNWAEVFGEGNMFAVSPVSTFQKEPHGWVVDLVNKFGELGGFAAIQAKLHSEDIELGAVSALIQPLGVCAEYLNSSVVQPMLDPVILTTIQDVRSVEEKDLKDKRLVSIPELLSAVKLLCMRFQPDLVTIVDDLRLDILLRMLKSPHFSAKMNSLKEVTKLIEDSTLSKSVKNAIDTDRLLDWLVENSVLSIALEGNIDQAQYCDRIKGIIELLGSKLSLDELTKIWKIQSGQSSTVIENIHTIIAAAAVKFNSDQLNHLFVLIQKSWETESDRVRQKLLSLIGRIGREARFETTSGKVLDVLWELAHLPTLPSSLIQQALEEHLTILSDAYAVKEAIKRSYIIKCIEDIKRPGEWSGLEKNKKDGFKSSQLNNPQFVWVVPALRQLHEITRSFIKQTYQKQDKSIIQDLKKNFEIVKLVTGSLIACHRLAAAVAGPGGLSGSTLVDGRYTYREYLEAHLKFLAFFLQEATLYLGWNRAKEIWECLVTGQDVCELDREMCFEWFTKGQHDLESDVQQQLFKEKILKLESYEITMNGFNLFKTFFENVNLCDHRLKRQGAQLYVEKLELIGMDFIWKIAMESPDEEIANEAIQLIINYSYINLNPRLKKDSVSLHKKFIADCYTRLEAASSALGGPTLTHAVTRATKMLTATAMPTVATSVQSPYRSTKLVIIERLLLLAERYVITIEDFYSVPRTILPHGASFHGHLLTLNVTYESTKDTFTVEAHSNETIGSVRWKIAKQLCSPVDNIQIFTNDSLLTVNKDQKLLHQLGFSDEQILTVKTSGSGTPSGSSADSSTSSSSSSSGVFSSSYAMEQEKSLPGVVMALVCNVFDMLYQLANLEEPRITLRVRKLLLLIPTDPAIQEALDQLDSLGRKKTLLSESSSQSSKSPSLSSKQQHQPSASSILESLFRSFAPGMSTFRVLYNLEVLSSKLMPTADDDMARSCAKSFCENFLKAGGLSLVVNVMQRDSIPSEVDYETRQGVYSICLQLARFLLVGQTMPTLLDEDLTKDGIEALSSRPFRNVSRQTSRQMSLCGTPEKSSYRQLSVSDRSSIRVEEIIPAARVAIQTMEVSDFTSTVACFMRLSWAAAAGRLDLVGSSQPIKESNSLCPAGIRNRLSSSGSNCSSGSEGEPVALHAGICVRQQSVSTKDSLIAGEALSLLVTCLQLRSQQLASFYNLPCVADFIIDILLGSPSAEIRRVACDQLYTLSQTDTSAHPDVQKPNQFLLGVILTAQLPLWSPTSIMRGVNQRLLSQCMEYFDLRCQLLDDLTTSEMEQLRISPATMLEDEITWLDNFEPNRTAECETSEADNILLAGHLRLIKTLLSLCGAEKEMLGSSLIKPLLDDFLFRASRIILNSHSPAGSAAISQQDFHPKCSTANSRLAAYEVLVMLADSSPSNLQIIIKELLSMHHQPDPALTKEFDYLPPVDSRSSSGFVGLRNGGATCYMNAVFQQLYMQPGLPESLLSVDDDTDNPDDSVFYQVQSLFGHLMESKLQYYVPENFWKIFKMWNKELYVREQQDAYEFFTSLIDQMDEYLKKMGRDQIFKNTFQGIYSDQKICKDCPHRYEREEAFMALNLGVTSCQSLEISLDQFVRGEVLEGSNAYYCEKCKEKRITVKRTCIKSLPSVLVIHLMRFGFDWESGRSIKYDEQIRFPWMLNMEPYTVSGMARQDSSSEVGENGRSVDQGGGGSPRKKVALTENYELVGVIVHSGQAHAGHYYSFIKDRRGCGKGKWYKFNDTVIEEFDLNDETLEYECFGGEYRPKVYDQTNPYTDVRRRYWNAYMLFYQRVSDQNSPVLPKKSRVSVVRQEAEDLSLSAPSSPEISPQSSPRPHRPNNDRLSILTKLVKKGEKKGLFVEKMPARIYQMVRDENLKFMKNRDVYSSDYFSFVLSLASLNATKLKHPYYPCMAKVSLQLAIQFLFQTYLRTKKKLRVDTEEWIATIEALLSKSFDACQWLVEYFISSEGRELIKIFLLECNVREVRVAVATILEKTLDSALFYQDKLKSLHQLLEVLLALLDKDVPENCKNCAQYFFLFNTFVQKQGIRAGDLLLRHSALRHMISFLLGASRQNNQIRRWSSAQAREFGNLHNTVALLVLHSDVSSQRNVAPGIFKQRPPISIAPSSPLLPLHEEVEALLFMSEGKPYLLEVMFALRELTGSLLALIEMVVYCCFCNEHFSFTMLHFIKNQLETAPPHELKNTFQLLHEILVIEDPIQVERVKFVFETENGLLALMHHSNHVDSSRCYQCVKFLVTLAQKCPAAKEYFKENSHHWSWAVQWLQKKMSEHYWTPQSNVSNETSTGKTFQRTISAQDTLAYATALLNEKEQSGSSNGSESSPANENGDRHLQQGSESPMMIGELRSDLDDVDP
Outline: as §1

USP25 = target: T2, USP25 (UniProt Q9UHP3)
T2 sequence (whole entry): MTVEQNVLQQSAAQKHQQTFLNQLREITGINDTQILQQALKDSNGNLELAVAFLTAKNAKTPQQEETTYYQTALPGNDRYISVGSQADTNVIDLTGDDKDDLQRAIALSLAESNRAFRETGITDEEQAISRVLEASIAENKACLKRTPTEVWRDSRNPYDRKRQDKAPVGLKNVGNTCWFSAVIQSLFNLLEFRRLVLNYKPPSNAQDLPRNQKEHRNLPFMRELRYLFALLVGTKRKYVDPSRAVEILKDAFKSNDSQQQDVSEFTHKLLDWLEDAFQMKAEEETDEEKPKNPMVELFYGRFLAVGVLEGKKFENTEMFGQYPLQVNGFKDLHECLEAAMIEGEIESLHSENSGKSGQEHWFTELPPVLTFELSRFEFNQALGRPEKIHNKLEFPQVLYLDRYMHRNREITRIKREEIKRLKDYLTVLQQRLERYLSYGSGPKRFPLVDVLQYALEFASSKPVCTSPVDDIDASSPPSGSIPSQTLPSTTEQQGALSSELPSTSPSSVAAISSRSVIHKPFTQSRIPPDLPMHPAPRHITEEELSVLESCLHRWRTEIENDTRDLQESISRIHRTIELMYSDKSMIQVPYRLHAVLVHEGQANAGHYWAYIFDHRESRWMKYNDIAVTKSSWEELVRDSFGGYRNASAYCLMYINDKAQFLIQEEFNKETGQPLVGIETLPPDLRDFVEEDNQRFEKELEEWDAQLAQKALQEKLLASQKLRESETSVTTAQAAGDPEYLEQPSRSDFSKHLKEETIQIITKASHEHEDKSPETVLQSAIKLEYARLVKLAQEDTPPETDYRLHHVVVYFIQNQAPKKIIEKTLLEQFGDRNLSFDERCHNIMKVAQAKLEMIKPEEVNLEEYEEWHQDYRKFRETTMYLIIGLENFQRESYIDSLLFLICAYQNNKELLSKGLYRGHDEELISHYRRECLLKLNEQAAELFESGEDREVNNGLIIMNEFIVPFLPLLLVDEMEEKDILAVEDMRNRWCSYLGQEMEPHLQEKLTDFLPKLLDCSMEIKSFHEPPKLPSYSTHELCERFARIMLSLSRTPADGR
Outline: as §1

USP28 = target: T3, USP28 (UniProt Q96RU2)
T3 sequence (whole entry): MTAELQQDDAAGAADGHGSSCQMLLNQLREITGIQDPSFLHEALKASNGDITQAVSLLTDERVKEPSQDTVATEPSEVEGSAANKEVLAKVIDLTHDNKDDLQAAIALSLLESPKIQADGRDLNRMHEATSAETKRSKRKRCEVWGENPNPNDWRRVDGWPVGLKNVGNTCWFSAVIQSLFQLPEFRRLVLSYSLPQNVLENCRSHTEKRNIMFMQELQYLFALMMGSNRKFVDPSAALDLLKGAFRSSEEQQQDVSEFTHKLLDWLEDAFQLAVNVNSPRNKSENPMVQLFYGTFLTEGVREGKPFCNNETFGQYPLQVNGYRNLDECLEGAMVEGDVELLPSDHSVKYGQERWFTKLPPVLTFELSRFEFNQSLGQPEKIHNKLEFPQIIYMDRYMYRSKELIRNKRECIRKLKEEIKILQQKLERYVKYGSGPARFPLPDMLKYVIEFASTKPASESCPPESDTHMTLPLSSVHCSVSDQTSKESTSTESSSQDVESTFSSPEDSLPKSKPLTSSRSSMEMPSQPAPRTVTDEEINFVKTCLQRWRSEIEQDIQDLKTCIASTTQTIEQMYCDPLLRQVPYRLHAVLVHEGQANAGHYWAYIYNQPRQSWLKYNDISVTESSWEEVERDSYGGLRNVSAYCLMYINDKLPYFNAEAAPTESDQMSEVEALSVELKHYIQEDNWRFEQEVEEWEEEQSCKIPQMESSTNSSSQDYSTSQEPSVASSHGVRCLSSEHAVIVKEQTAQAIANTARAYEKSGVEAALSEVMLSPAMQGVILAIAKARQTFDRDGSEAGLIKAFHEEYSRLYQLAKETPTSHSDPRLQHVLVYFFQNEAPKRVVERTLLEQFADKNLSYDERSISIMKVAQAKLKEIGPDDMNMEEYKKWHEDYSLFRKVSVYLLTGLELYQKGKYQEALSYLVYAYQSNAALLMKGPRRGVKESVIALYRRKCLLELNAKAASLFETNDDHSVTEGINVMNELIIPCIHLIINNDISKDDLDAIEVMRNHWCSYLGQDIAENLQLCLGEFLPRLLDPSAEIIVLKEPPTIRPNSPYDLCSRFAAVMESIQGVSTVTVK
Outline: as §1

Measured: log2 ratio of Biotin-Ahx-Ub-VS probe labelling

Cc1ccc(CC(NC(=O)CCl)c2ccccn2)cc1.Cl (centres undefined)
inactive: USP19 0.168 | USP24 -0.13 | USP25 -0.098 | USP28 -0.126
